# A number with no mark means an inactive call. Results filed as inconclusive are left out. A call without a number means that no potency is given here. The source made the active and inactive calls. Unless noted, the call rests on the fitted dose curve; in most records, active means well fitted curve in the direction sought with a large enough effect; inconclusive means small, poorly fitted or top-dose-only effect, or another doubt; inactive means no such curve, though single readings can be large; an effect the other way counts as inactive or inconclusive.
# Tests used:
# [1] = Confirmation and Secondary Assay for Modulators of Hemoglobin Beta Chain Splicing at IVS2 654 locus (AID 910);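 further: HeLa cells stably carrying EGFP split by mutant beta-globin IVS2-654 intron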
# In short: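 HeLa cells stably expressing EGFP interrupted by β-globin IVS2-654 intron, seeded overnight in Opti-MEM/2% FCS, then treated 2 days at 37 °C. Restored splicing read as total peak GFP intensity per well by laser scanning cytometry (488 nm excitation, 500–520 nm emission); 500 nM antisense PNA as control.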
# [2] = Confirmation and Secondary Assay for Modulators of Hemoglobin Beta Chain Splicing at IVS2 705 locus (AID 930);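 further: HeLa cells stably expressing the EGFP-705 splicing reporter; GFP fluorescence per well restored by corrected splicing of the IVS2-705 intron in EGFP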
# In short: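 Stable HeLa line with EGFP disrupted by mutant beta-globin intron 2 (705). Overnight attachment, then 2 days of compound at 37C, 5% CO2. Signal: peak GFP intensity summed over objects 5-250 µm.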
# [3] = target: Ubiquitin carboxyl-terminal hydrolase 1 (Homo sapiens) (UniProt O94782); assay: Inhibitors of USP1/UAF1: Pilot qHTS (AID 504865);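 further: rhodamine fluorescence freed from ubiquitin-rhodamine substrate followed over time; top concentration of the series differs between compounds; nearly all actives have a fitted effect of over 35% in size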
# In short: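 Deubiquitinase activity followed as kinetic rhodamine fluorescence release from 150 nM Ub-Rho. 1 nM USP1/UAF1 with compound, after 15 min room-temperature preincubation, in HEPES pH 7.8 buffer containing TCEP, EDTA, BSA and Tween-20.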
# [4] = target: Rap guanine nucleotide exchange factor 3 (Homo sapiens) (UniProt O95398); assay: Confirmatory qHTS for antagonist of cAMP-regulated guanine nucleotide exchange factor 3 (EPAC1) (AID 1645880); details: EPAC1 Rap1B-BODIPY-GDP exchange, fluorescence; activity, negative = inhibition: at 115 µM (top of the series); further: nearly all actives have a fitted effect of over 55% in size
# In short: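 Released BODIPY-GDP fluoresces less than Rap1-bound BODIPY-GDP; the signal is followed at 480/540 nm at 5-min intervals over 30 min, after 5 min at room temperature. Reactions contain 100 nM EPAC1, 250 nM RAP1B-BODIPY-GDP and 50 uM GDP; results are normalized to ATA and DMSO.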
# [5] = target: Rap guanine nucleotide exchange factor 3 (Homo sapiens) (UniProt O95398); assay: Confirmatory qHTS for agonist of cAMP-regulated guanine nucleotide exchange factor 3 (EPAC1) (AID 1645881);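 further: EPAC1 catalysed release of BODIPY-GDP from Rap1B seen as fluorescence loss; nearly all actives have a fitted effect of over 75% in size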
# [6] = target: Rap guanine nucleotide exchange factor 4 (Homo sapiens) (UniProt Q8WZA2); assay: Confirmatory qHTS for agonist of cAMP-regulated guanine nucleotide exchange factor 4 (EPAC2) (AID 1645884);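 further: nucleotide exchange releases bodipy-GDP from Rap1 and this lowers its fluorescence; nearly all actives have a fitted effect of over 65% in size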
# [7] = target: Rap guanine nucleotide exchange factor 4 (Homo sapiens) (UniProt Q8WZA2); assay: Confirmatory qHTS for antagonist of cAMP-regulated guanine nucleotide exchange factor 4 (EPAC2) (AID 1645885); further: nearly all actives have a fitted effect of over 25% in size; further: potency means the concentration at half of the fitted maximal effect
# [8] = AP1 Signaling Pathway (AID 357; active means well fitted curve in either direction with a large enough effect, not every such curve was filed as active;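 further: ME-180 reporter cells stimulated with EGF at its EC50 level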); details: ME-180 (cervical carcinoma) AP-1-bla reporter, EGF-induced, beta-lactamase ratio, 5 h; at 7.69 µM (top of the series) unless noted
# In short: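 Cells are seeded overnight, exposed to compound titrations and an EC50 level of EGF for 5 hours at 37 °C, then loaded with CCF4 dye for 2.5 hours. Beta-lactamase activity under the AP-1 element is read as a blue/green ratio.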
# [9] = target: Cytochrome P450 1A2 (Homo sapiens) (UniProt P05177); assay: p450-cyp1a2 (AID 410; calls by dose curve; further: potency means the concentration at half of the fitted maximal effect)
# In short: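 20nM CYP1A2, 100uM Luciferin-ME (=Km), 100mM KPO4; cpd 10 min RT; +NADPH regen, 60 min RT; stop/detect 20 min; luminescence. Normalized to furafylline 57 uM = full inhibition.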
# [10] = NFAT Signaling Pathway (AID 444; active means well fitted curve in either direction with a large enough effect, not every such curve was filed as active;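 further: carbachol stimulus at about its EC50 of 1 µM final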); details: Jurkat NFAT-bla M1, carbachol, beta-lactamase ratio, 5 h; at 7.69 µM (top of the series) unless noted
# In short: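 Jurkat cells with NFAT-driven β-lactamase reporter and co-expressed M1 receptor, stimulated with carbachol (final 1 uM, ~EC50), compound titration, 5 h at 37 °C. CCF4 loaded 1 h at RT; 460/530 nm ratio gave %activity and AC50.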
# [11] = Stat Signaling Pathway (AID 446; active means well fitted curve in either direction with a large enough effect, not every such curve was filed as active;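 further: ME-180 cervical cancer cells given 40 pM IL-6 alongside compound; SIE-controlled beta-lactamase reporter measured as 460/530 nm FRET emission ratio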)
# In short: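 Normalization used AC90 stimulation (300 pM IL-6) and AC90 inhibition (125 nM pan-JAK inhibitor at 40 pM IL-6). The underlying signal is SIE-driven beta-lactamase in ME-180 cells after 5 h IL-6 exposure with compound.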
# [12] = target: Glucocorticoid receptor (Homo sapiens) (UniProt P04150); assay: GR-EFC Redistribution (AID 451; calls by dose curve; further: potency means the concentration at half of the fitted maximal effect); details: CHO-K1 GR-EFC translocation, beta-gal luminescence, 2 h
# In short: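 CHO-K1 cells expressing nuclear EA and GR-ED fragments of b-gal; compounds titrated up to 46 uM final, 2 h at 37 C. GR nuclear translocation read as complemented b-gal luminescence after 1 h RT detection.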
# [13] = target: 3',5'-cyclic-AMP phosphodiesterase 4B (Homo sapiens) (UniProt Q07343); assay: qHTS Assay for Inhibitors of PDE-IV (AID 607; active means well fitted activation curve with a large enough effect in the main read-out, with a control signal flat, not every such curve was filed as active)
# In short: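 HEK293 ACTOne cells with CNG channel (1000/well), endogenous PDE4; membrane potential dye, compounds up to 22.9 uM final. Fluorescence Ex 535/Em 590; RO 20-1724 (100 uM final) as reference.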
# [14] = target: Cytochrome P450 3A4 (Homo sapiens) (UniProt P08684); assay: qHTS Assay for Activators of Cytochrome P450 3A4 (AID 885); further: nearly all actives have a fitted effect of over 65% in size
# In short: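 Human CYP3A4 dealkylates Luciferin-PPXE to luciferin, which luciferase detection converts to light. Substrate was at its KM (25uM), buffer 200mM KPO4, reaction 60 min at RT.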
# [15] = target: Cytochrome P450 2C19 (Homo sapiens) (UniProt P33261); assay: qHTS Assay for Inhibitors and Substrates of Cytochrome P450 2C19 (AID 899); further: potency means the concentration at half of the fitted maximal effect; nearly all actives have a fitted effect of over 60% in size
# In short: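 Luminescent read-out of luciferin formed from Luciferin-H EGE (10uM, equal to KM). Enzyme 5nM in 50mM KPO4; compound added, 10 min at 37C, then NADPH regenerating system for 60 min at 37C. Full inhibition defined by 57uM ketoconazole.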
# [16] = target: Dual specificity protein kinase CLK4 (Homo sapiens) (UniProt Q9HAZ1); assay: qHTS Assay for Inhibitors of CDC-like Kinase 4 (Kinase-Glo Assay) (AID 1770); further: nearly all actives have a fitted effect of over 65% in size; further: potency means the concentration at half of the fitted maximal effect
# In short: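 Luminescent ATP-depletion read-out (Kinase-Glo) after 4.5 h room-temperature reaction of Clk4 (25 nM final) with RS peptide (100 uM) and ATP (1 uM), pH 7.5 Tris buffer with MgCl2 and DTT.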
# [17] = target: Dual specificity protein kinase CLK4 (Homo sapiens) (UniProt Q9HAZ1); assay: qHTS Assay for Inhibitors of CDC-like Kinase 4 (ADP-Glo Assay) (AID 1771); further: nearly all actives have a fitted effect of over 70% in size; further: potency means the concentration at half of the fitted maximal effect
# In short: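 25 nM Clk4, 100 uM RS peptide, 1 uM ATP (final); 2 mM MgCl2, 0.5 mM EGTA, 2.5 mM DTT, 0.01% Triton X-100; 1 hr RT. ADP-Glo readout: ATP depletion 45 min, conversion/luciferase 30 min, luminescence.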
# [18] = target: Dual specificity protein kinase CLK4 (Homo sapiens) (UniProt Q9HAZ1); assay: qHTS Assay for Inhibitors of CDC-like Kinase 4 (ADP-FP Assay) (AID 1795);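 further: recombinant human CLK4 phosphorylating RS repeat peptide at 1 µM ATP; nearly all actives have a fitted effect of over 60% in size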
# In short: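 Kinase activity was measured as ADP production using Transcreener orange tracer (4 nM) and ADP antibody (1 ug/mL) fluorescence polarization, with ADP calculated from a calibration curve. The 1 h reaction contained 6.25 nM Clk4, 1 uM ATP and 100 uM RS peptide at pH 7.5 with Mg2+.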
# [19] = target: Cytochrome P450 3A4 (Homo sapiens) (UniProt P08684); assay: qHTS Assay for Inhibitors and Substrates of Cytochrome P450 3A4 (AID 884); further: potency means the concentration at half of the fitted maximal effect; nearly all actives have a fitted effect of over 50% in size
# In short: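 Luminescent readout of luciferin produced by CYP3A4 (20 nM) dealkylation of Luciferin-PPXE, 25 uM (its KM). NADPH-driven reaction ran 60 min at RT after 10 min compound preincubation; data scaled to 57 uM ketoconazole as 100% inhibition.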
# [20] = target: Glucocorticoid receptor (Homo sapiens) (UniProt P04150); assay: GR-GFP Redistribution (AID 450;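 active means compounds whose dose series gives a full or clear partial fitted curve of increased nuclear translocation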; further: potency means the concentration at half of the fitted maximal effect); details: U2OS GR-GFP nuclear translocation, laser cytometry, 2 h
# [21] = target: Cytochrome P450 2C9 (Homo sapiens) (UniProt P11712); assay: qHTS Assay for Inhibitors and Substrates of Cytochrome P450 2C9 (AID 883); further: potency means the concentration at half of the fitted maximal effect; nearly all actives have a fitted effect of over 60% in size
# In short: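 10nM CYP2C9 + 100uM Luciferin-H (=KM), 25mM KPO4; cpd 10 min 37C; NADPH regen, 60 min 37C; stop/detect with P450 Glo-Buffer 20 min; luminescence. Norm. to 57uM sulphaphenazole as full inhibition.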
# [22] = target: Cytochrome P450 2D6 (Homo sapiens) (UniProt P10635); assay: qHTS Assay for Inhibitors and Substrates of Cytochrome P450 2D6 (AID 891); further: potency means the concentration at half of the fitted maximal effect; nearly all actives have a fitted effect of over 60% in size
# In short: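 Luminescent read-out of luciferin formed by 5 nM human CYP2D6 demethylating 30 uM Luciferin-ME EGE (Km level) over 60 min at room temperature after NADPH regeneration addition. Data normalized to full inhibition by 1.43 uM quinidine.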
# [23] = target: Tumor susceptibility gene 101 protein (Homo sapiens) (UniProt Q99816); assay: qHTS Assay for Iinhibitors of HIV-1 Budding by Blocking the Interaction of PTAP/TSG101: Hit Validation (AID 651600); further: nearly all actives have a fitted effect of over 70% in size
# In short: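 FITC-PTAP peptide (50 nM final) binding to Tsg101 binding domain (10 uM final) was measured by polarization after 20 min at r.t. with compounds, in 10 mM HEPES pH 7.5 buffer with 0.15 M NaCl and 0.01% Tween 20.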
# [24] = target: Rap guanine nucleotide exchange factor 3 (Homo sapiens) (UniProt O95398); assay: Counterscreen qHTS for agonist of cAMP-regulated guanine nucleotide exchange factor 3 (EPAC1) (AID 1645889); further: nearly all actives have a fitted effect of over 40% in size
# In short: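 Rap1B–BODIPY-GDP (250 nM) with 50 uM GDP; compounds pin-transferred to 9.74 nM–152 uM final (activator) or from 7.32 nM upwards (inhibitor). Fluorescence Ex/Em 480/540 nm read at 5 and 30 min, then after adding cAMP or buffer, at room temperature.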
# Sequence of Rap guanine nucleotide exchange factor 3 (Homo sapiens) (O95398 whole entry, looked up): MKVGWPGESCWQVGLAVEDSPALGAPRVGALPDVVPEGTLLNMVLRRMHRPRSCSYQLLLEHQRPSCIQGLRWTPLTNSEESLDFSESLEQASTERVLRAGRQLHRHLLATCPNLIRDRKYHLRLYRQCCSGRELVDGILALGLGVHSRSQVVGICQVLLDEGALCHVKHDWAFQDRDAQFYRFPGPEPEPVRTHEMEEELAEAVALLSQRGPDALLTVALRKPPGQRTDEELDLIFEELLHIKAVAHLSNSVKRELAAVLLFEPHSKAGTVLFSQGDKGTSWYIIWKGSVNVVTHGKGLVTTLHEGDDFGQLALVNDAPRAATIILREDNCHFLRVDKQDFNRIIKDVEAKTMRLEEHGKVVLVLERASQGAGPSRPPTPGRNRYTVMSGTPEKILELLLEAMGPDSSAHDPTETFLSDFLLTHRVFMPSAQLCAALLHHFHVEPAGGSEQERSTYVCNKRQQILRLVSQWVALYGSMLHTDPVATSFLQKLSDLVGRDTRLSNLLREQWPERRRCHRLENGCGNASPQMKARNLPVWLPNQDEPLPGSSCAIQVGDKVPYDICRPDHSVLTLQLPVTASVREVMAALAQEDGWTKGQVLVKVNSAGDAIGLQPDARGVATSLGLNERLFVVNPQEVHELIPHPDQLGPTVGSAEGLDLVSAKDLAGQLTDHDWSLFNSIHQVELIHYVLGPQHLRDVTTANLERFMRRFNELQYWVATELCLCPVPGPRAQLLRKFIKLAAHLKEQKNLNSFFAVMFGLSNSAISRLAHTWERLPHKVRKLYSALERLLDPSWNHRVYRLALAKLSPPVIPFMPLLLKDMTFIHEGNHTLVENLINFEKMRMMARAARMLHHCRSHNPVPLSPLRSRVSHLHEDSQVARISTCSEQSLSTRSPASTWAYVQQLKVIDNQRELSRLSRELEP
# Sequence of Ubiquitin carboxyl-terminal hydrolase 1 (Homo sapiens) (O94782 whole entry, looked up): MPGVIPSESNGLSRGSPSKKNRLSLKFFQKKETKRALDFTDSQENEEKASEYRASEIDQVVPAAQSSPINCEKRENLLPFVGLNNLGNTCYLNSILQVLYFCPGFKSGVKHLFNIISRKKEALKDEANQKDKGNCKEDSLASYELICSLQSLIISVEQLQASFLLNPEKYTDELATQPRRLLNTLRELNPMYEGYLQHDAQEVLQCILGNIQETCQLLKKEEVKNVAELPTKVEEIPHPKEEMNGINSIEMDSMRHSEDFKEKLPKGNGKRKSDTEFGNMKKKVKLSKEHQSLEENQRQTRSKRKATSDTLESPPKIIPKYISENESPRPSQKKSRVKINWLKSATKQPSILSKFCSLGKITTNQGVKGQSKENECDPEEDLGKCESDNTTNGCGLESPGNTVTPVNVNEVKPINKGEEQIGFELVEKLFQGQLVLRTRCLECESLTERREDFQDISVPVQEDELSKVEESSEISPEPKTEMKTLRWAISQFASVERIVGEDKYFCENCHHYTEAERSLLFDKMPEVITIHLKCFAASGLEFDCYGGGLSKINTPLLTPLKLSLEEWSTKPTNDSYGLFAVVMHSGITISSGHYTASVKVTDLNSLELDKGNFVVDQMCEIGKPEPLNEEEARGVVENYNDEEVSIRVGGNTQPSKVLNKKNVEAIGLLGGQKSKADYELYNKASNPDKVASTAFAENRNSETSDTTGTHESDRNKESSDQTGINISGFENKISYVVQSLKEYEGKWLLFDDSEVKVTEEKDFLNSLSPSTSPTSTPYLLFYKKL
# Sequence of Rap guanine nucleotide exchange factor 4 (Homo sapiens) (Q8WZA2 whole entry, looked up): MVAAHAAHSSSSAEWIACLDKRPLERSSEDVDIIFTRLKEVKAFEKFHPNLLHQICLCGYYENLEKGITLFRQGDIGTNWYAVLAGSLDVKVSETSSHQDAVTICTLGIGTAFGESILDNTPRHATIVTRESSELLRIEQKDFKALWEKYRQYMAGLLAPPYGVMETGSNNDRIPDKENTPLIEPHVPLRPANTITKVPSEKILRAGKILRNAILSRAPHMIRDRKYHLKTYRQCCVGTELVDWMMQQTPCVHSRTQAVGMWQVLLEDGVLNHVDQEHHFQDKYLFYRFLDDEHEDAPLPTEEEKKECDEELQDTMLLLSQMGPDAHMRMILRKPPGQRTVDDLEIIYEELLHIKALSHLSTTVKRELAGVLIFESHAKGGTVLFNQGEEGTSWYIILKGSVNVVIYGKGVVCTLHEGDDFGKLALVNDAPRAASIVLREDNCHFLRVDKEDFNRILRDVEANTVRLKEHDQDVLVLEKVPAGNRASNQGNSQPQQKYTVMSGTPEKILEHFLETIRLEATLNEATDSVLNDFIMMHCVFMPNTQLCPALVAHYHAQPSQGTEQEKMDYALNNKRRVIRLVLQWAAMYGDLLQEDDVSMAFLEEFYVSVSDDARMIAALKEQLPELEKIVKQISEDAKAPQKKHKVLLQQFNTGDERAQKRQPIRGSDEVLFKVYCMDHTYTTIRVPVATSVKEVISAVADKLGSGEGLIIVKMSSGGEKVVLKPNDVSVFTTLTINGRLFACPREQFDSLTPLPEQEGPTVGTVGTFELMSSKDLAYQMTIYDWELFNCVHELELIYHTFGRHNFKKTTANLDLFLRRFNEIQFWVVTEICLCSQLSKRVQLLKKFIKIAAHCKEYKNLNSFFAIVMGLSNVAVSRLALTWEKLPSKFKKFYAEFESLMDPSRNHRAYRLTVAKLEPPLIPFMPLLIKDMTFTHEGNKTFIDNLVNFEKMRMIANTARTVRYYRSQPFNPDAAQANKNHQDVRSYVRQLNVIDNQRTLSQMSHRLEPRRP
# Sequence of Dual specificity protein kinase CLK4 (Homo sapiens) (Q9HAZ1 whole entry, looked up): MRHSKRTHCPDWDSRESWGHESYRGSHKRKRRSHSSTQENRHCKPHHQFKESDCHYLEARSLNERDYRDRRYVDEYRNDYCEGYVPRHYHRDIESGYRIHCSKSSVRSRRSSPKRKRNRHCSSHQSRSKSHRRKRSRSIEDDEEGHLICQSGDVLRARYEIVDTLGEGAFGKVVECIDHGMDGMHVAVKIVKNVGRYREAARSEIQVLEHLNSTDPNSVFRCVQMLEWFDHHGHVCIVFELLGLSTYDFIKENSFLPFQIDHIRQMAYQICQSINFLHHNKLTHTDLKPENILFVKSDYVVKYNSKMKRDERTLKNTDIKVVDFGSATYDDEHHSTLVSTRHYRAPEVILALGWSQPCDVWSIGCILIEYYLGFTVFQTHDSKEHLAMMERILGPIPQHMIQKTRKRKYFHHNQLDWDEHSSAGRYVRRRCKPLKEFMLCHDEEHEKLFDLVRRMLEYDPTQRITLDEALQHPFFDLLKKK
# Sequence of Glucocorticoid receptor (Homo sapiens) (P04150 whole entry, looked up, the tested form may be a part): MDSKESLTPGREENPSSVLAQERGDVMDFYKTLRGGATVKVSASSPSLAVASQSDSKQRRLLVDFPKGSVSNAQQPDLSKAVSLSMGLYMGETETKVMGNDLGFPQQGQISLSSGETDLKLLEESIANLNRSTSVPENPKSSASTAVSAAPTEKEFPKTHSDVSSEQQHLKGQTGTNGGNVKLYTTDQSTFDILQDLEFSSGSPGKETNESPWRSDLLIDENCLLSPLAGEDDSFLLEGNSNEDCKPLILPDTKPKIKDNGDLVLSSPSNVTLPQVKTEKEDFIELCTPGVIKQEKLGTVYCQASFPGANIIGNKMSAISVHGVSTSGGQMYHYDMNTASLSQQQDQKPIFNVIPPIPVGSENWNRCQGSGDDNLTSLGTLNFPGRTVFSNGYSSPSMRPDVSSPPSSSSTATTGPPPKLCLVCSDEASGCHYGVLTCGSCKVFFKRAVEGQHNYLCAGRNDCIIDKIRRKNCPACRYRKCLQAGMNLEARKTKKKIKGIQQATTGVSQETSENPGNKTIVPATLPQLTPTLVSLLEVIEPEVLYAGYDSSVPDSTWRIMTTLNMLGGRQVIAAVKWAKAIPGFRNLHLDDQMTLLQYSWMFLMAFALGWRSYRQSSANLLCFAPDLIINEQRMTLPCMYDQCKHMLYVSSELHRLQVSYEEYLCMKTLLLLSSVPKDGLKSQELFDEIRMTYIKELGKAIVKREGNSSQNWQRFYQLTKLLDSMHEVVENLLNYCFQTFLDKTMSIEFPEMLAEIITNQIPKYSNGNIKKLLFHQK
# Sequence of Cytochrome P450 3A4 (Homo sapiens) (P08684 whole entry, looked up): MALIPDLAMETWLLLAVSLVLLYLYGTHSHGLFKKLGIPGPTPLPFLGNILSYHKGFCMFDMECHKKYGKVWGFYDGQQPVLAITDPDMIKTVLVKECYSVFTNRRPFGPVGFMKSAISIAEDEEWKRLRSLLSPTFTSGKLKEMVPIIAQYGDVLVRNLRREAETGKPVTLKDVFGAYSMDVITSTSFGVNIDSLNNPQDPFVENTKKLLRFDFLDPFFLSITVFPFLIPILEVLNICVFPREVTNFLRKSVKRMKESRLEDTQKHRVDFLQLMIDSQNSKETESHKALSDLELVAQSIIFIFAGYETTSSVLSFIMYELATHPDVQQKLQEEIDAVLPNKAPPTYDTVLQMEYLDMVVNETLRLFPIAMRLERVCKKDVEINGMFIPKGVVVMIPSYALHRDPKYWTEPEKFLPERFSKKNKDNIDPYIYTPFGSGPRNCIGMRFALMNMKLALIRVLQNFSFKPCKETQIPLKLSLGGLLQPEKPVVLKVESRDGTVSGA
# Sequence of Cytochrome P450 2C19 (Homo sapiens) (P33261 whole entry, looked up): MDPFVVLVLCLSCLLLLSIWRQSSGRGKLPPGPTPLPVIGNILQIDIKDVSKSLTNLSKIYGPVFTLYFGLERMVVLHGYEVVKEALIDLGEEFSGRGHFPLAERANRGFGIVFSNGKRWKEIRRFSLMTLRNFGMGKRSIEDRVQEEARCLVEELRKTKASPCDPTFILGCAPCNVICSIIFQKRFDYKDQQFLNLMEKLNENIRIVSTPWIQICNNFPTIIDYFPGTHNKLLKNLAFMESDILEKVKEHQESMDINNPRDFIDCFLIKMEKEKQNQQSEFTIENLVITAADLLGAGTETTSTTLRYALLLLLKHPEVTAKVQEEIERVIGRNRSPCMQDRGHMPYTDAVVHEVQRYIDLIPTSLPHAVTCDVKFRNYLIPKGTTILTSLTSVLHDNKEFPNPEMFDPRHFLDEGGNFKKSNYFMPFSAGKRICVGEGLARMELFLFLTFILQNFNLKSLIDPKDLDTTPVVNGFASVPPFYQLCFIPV
smiles,measurement,setting,value
CC1(C)C(OC(=O)CCC(=O)O)CC[C@]2(C)C1CC[C@@]1(C)C2C(=O)C=C2[C@@H]3C[C@@](C)(C(=O)O)CC[C@]3(C)CCC21C (some centres undefined),Potency,[1],inactive
same,Potency,[2],inactive
same,Potency,[3],inactive
same,Potency,[4],inactive
same,Potency,[5],inactive
same,Potency,[6],inactive
same,Potency,[7],15.6 µM (active)
CN(C)c1ncc2nc(CCc3ccccc3)c(=O)n(Cc3cccs3)c2n1,"activity change, negative = inhibition",[8],16.2%
same,Potency,[9],1.58 µM (active)
same,"activity change, negative = inhibition",[10],-16.3%
same,outcome,[11],inactive
same,Potency,[12],> 46 µM
same,Potency,[13],inactive
same,outcome,[14],inactive
same,Potency,[15],6.31 µM (active)
same,Potency,[16],inactive
same,Potency,[17],inactive
same,Potency,[18],inactive
same,Potency,[3],inactive
same,Potency,[4],inactive
same,Potency,[5],inactive
same,Potency,[6],inactive
same,Potency,[7],inactive
COc1cc2c(cc1OC)C1C(=O)c3ccc4c(c3OC1CO2)C=CC(C)(C)O4 (centres undefined),Potency,[19],31.6 µM (active)
same,outcome,[14],inactive
same,Potency,[1],inactive
same,Potency,[2],inactive
same,Potency,[4],inactive
same,Potency,[5],inactive
same,Potency,[6],inactive
same,Potency,[7],inactive
COc1ccc2[nH]cc(CCNc3ncnc4ccc(-c5ccccc5OC)cc34)c2c1,"activity change, negative = inhibition",[8],-28.6%
same,Potency,[9],7.94 µM (active)
same,"activity change, negative = inhibition",[10],20.2%
same,outcome,[11],inactive
same,Potency,[20],> 46 µM
same,Potency,[12],> 46 µM
same,Potency,[13],inactive
same,Potency,[21],0.251 µM (active)
same,outcome,[14],inactive
same,Potency,[22],3.98 µM (active)
same,Potency,[15],2 µM (active)
same,Potency,[16],25.1 µM (active)
same,Potency,[17],25.1 µM (active)
same,Potency,[18],inactive
same,Potency,[3],inactive
same,Potency,[4],inactive
same,Potency,[5],inactive
same,Potency,[6],inactive
same,Potency,[7],inactive
CCOC(=O)c1cnc2ccc(OC)cc2c1Nc1ccc(N2CCN(C)CC2)cc1,Potency,[23],inactive
same,Potency,[4],inactive
same,Potency,[5],inactive
same,activation,[6],"12.5% [at 17.1 µM, percent relative to cAMP agonist control]"
same,Potency,[7],inactive
same,activation,[24],12.2% [at 30.8 µM]
CCOC(=O)C1(O)Oc2cc(OC)cc(OC)c2C(=O)C1c1ccccc1 (centres undefined),outcome,[14],inactive
same,Potency,[1],inactive
same,Potency,[2],inactive
same,Potency,[3],inactive
same,Potency,[4],inactive
same,Potency,[5],inactive
same,Potency,[6],inactive
same,Potency,[7],inactive
